Experimental data: PubChem BioAssay AID1159580 (chemical genetic matrix, 2015)
Values joined by “and” are separate entries in the source; they are usually repeats but may differ in a detail not shown here. Identical values can stand only once. Hit rate of the full screen: of about 5,500 compounds, about 2,000 (36%) were called active. Not shown: some 18% with an inconclusive outcome. Rule as the data show it: active = normalized growth mostly below about 0.91 (no sharp cut-off); inconclusive = no clear call, values can overlap the other calls; inactive = mostly above about 0.92. Some of the results follow.

Experiment: chemical genetic growth profiling, strain panel (AID 1159580);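 also: tested at 20 µM; growth read once vehicle control cultures reached saturation at 30 °C; 1 = growth at the plate median or of vehicle wells; lower values mean less growth of the strain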
Details: S. cerevisiae deletion strains, growth OD

Measured: normalized growth

O=C(O)C1=CCCNC1
inactive: locus YAL021C, strain ccr4, active compounds read low 1.02 | locus YAL026C, strain drs2, active compounds read low 0.991 | locus YAL030W, strain snc1, active compounds read low 0.999 | locus YBL061C, strain skt5, active compounds read low 0.993 | locus YBR009C, strain hhf1, active compounds read low 1.04 | locus YBR021W, strain FUR4, active compounds read low 1.02 | locus YBR023C, strain chs3, active compounds read low 1.01 | locus YBR171W, strain sec66, active compounds read low 0.985 | locus YBR229C, strain ROT2, active compounds read low 1 | locus YBR231C, strain swc5, active compounds read low 0.981 | locus YBR279W, strain paf1, active compounds read low 0.988 | locus YCL011C, strain gbp2, active compounds read low 1.01 | locus YCL016C, strain dcc1, active compounds read low 1.02 | locus YCL029C, strain bik1, active compounds read low 0.974 | locus YCL061C, strain MRC1 (second series), active compounds read low 1.01 | locus YCL069W, strain vba3, active compounds read low 1 | locus YCR088W, strain abp1, active compounds read low 0.989 | locus YDL005C, strain med2, active compounds read low 0.978 | locus YDL035C, strain GPR1, active compounds read low 0.99 | locus YDL040C, strain nat1, active compounds read low 0.989 | locus YDL074C, strain BRE1, active compounds read low 0.984 | locus YDL101C, strain DUN1, active compounds read low 1.01 | locus YDL185W, strain tfp1, active compounds read low 0.968 | locus YDL192W, strain arf1, active compounds read low 0.973 | locus YDR001C, strain nth1, active compounds read low 0.99 | locus YDR069C, strain doa4, active compounds read low 0.999 | locus YDR101C, strain arx1, active compounds read low 0.979 | locus YDR137W, strain rgp1, active compounds read low 1.01 | locus YDR159W, strain sac3, active compounds read low 0.96 | locus YDR162C, strain NBP2, active compounds read low 1.04 | locus YDR195W, strain ref2 0.959 | locus YDR297W, strain sur2, active compounds read low 1 | locus YDR318W, strain mcm21, active compounds read low 0.995 | locus YDR334W, strain swr1, active compounds read low 0.979 | locus YDR335W, strain msn5, active compounds read low 0.995 | locus YDR363W, strain ESC2, active compounds read low 1.01 | locus YDR388W, active compounds read low 0.989 | locus YDR392W, strain spt3, active compounds read low 0.941 | locus YDR502C, strain sam2, active compounds read low 0.987 | locus YEL003W, strain gim4, active compounds read low 0.989 | locus YEL037C, strain rad23, active compounds read low 0.989 | locus YEL061C, strain CIN8 (second series), active compounds read low 0.987 | locus YEL061C, strain CIN8, active compounds read low 0.998 | locus YER002W, strain NOP16, active compounds read low 0.91 | locus YER015W, strain faa2, active compounds read low 0.984 | locus YER016W, strain bim1, active compounds read low 0.995 | locus YER110C, active compounds read low 0.965 | locus YER111C, strain swi4, active compounds read low 0.981 | locus YER155C, strain BEM2 (second series), active compounds read low 0.959 | locus YER155C, strain BEM2, active compounds read low 0.985 | locus YER167W, strain BCK2, active compounds read low 0.991 | locus YFR010W, strain ubp6, active compounds read low 0.973 | locus YGL078C, strain dbp3, active compounds read low 1.01 | locus YGL086W, strain mad1, active compounds read low 0.98 | locus YGL167C, strain pmr1, active compounds read low 0.99 | locus YGL173C, strain kem1, active compounds read low 0.99 | locus YGL227W, strain vid30, active compounds read low 0.989 | locus YGL240W, strain doc1, active compounds read low 0.986 | locus YGL248W, strain PDE1, active compounds read low 1.02 | locus YGL253W, strain hxk2, active compounds read low 0.981 | locus YGR135W, strain pre9, active compounds read low 0.997 | locus YGR229C, strain SMI1, active compounds read low 1.02 | locus YGR252W, strain gcn5, active compounds read low 1.15 | locus YHR013C, strain ard1, active compounds read low 0.979 | locus YHR027C, strain rpn1, active compounds read low 0.993 | locus YHR030C, strain SLT2, active compounds read low 0.985 and 1.04 | locus YHR079C, strain IRE1 (second series), active compounds read low 0.974 | locus YHR079C, strain IRE1, active compounds read low 1.04 | locus YHR094C, strain hxt1, active compounds read low 0.981 | locus YHR129C, strain ARP1, active compounds read low 0.992 | locus YHR142W, strain chs7, active compounds read low 1.02 | locus YHR200W, strain rpn10, active compounds read low 0.984 | locus YIL066C, strain RNR3, active compounds read low 1.01 | locus YIL073C, strain SPO22, active compounds read low 0.943 | locus YIL125W, strain kgd1, active compounds read low 0.987 | locus YIR030C, strain dcg1, active compounds read low 0.987 | locus YJL092W, strain hpr5, active compounds read low 0.991 | locus YJL095W, strain BCK1 (second series), active compounds read low 1 | locus YJL095W, strain BCK1, active compounds read low 1.05 | locus YJL115W, strain asf1, active compounds read low 0.985 | locus YJL129C, strain trk1, active compounds read low 0.99 | locus YJL134W, strain LCB3, active compounds read low 0.991 | locus YJL154C, strain vps35, active compounds read low 0.98 | locus YJL164C, strain tpk1, active compounds read low 1.02 | locus YJL166W, strain qcr8, active compounds read low 1.01 | locus YJL168C, strain set2, active compounds read low 0.993 | locus YJL187C, strain SWE1 (second series), active compounds read low 1.02 | locus YJR043C, strain POL32, active compounds read low 1.01 | locus YJR066W, strain TOR1, active compounds read low 0.997 | locus YJR075W, strain HOC1, active compounds read low 1.01 and 1 | locus YKL009W, strain mrt4, active compounds read low 0.961 | locus YKL068W, active compounds read low 1 | locus YKL085W, strain MDH1 (second series), active compounds read low 0.973 | locus YKL085W, strain MDH1, active compounds read low 0.973 | locus YKL160W, strain elf1, active compounds read low 1 | locus YKL190W, strain CNB1, active compounds read low 0.997 | locus YKR001C, strain vps1, active compounds read low 0.999 | locus YKR026C, strain gcn3, active compounds read low 0.981 | locus YKR091W, strain srl3, active compounds read low 0.995 | locus YLL001W, strain dnm1, active compounds read low 0.993 | locus YLL026W, active compounds read low 0.994 | locus YLL041C, strain sdh2, active compounds read low 0.987 | locus YLR027C, strain aat2, active compounds read low 0.969 | locus YLR039C, strain RIC1, active compounds read low 0.963 | locus YLR058C, strain SHM2, active compounds read low 1.01 | locus YLR102C, strain apc9, active compounds read low 0.97 | locus YLR113W, strain HOG1, active compounds read low 1.02 | locus YLR221C, strain rsa3, active compounds read low 0.96 | locus YLR258W, strain gsy2, active compounds read low 1.02 | locus YLR262C, strain YPT6 (second series), active compounds read low 1.01 | locus YLR262C, strain YPT6, active compounds read low 0.999 | locus YLR268W, strain sec22, active compounds read low 0.975 | locus YLR320W, strain mms22, active compounds read low 0.963 | locus YLR330W, strain CHS5, active compounds read low 0.984 | locus YLR342W, strain FKS1 (second series), active compounds read low 0.987 | locus YLR342W, strain FKS1, active compounds read low 0.983 | locus YLR357W, strain rsc2, active compounds read low 0.969 | locus YLR370C, strain arc18, active compounds read low 0.998 | locus YLR371W, strain rom2, active compounds read low 0.977 | locus YLR384C, strain iki3, active compounds read low 0.973 | locus YLR418C, strain cdc73, active compounds read low 1.04 | locus YML016C, strain PPZ1, active compounds read low 0.995 | locus YML032C, strain rad52, active compounds read low 0.989 | locus YML120C, strain ndi1, active compounds read low 1.01 | locus YML124C, strain tub3, active compounds read low 1.01 | locus YMR058W, strain fet3, active compounds read low 0.992 | locus YMR078C, strain ctf18, active compounds read low 0.974 | locus YMR125W, strain sto1, active compounds read low 1.01 | locus YMR129W, active compounds read low 0.992 | locus YMR205C, strain PFK2, active compounds read low 1.01 | locus YMR223W, strain ubp8, active compounds read low 1 | locus YMR231W, strain pep5, active compounds read low 0.985 | locus YMR263W, strain SAP30, active compounds read low 1 and 1.01 | locus YMR307W, strain GAS1, active compounds read low 1.12 | locus YNL067W, strain RPL9B, active compounds read low 1.03 | locus YNL071W, strain lat1, active compounds read low 1 | locus YNL153C, strain GIM3, active compounds read low 1.04 and 1.02 | locus YNL175C, strain NOP13, active compounds read low 1 | locus YNL183C, strain NPR1, active compounds read low 1.01 | locus YNL197C, strain WHI3, active compounds read low 0.915 | locus YNL209W, strain ssb2, active compounds read low 1.01 | locus YNL224C, strain SQS1, active compounds read low 1 | locus YNL233W, strain BNI4, active compounds read low 1.02 | locus YNL248C, strain rpa49, active compounds read low 0.965 | locus YNL250W, strain rad50, active compounds read low 0.978 | locus YNL271C, strain bni1, active compounds read low 0.994 | locus YNL298W, strain CLA4, active compounds read low 0.987 | locus YNL307C, strain MCK1, active compounds read low 0.992 | locus YNL322C, strain KRE1 (second series), active compounds read low 1 | locus YNL322C, strain KRE1, active compounds read low 1.01 | locus YNR049C, strain mso1, active compounds read low 0.976 | locus YNR052C, strain pop2, active compounds read low 1.01 | locus YOL006C, strain TOP1, active compounds read low 0.976 | locus YOL012C, strain htz1 1.03 | locus YOL147C, strain pex11, active compounds read low 0.984 | locus YOR001W, strain rrp6, active compounds read low 0.943 | locus YOR061W, strain CKA2, active compounds read low 0.992 | locus YOR069W, strain VPS5, active compounds read low 0.989 | locus YOR070C, strain gyp1, active compounds read low 0.982 | locus YOR080W, strain dia2, active compounds read low 0.987 | locus YOR083W, strain WHI5 (second series), active compounds read low 1.03 | locus YOR083W, strain WHI5, active compounds read low 1.01 | locus YOR106W, strain vam3, active compounds read low 1.01 | locus YOR136W, strain idh2, active compounds read low 0.984 | locus YOR144C, strain elg1, active compounds read low 0.988 | locus YOR184W, strain ser1, active compounds read low 0.97 | locus YOR231W, strain MKK1, active compounds read low 1.05 | locus YOR265W, strain rbl2, active compounds read low 0.992 | locus YOR270C, strain vph1, active compounds read low 0.976 | locus YOR290C, strain snf2, active compounds read low 0.985 | locus YOR316C, strain cot1, active compounds read low 0.98 | locus YPL051W, strain arl3, active compounds read low 0.981 | locus YPL055C, strain LGE1, active compounds read low 1.01 | locus YPL078C, strain atp4, active compounds read low 1.01 | locus YPL106C, strain sse1, active compounds read low 1.01 | locus YPL240C, strain hsp82, active compounds read low 0.992 | locus YPL256C, strain CLN2, active compounds read low 1.03 | locus YPR119W, strain clb2, active compounds read low 0.973 | locus YPR141C, strain kar3, active compounds read low 0.983 | locus YPR163C, strain tif3, active compounds read low 0.983 | locus YPR167C, strain met16, active compounds read low 0.958 | strain wtn01, active compounds read low 0.985
